{"source": "the supplement of paper PMC7724964", "assay_in_all_cases": "phage ELISA signal ratio (GST-PRM binding over GST background); higher = stronger binding of peptide-phage to the PRM", "key": {"[1]": {"target": "T1, TRIM11 268-461 SPRY (domain begin residue: 268, domain end residue: 461), Q96F44", "T1 chain": "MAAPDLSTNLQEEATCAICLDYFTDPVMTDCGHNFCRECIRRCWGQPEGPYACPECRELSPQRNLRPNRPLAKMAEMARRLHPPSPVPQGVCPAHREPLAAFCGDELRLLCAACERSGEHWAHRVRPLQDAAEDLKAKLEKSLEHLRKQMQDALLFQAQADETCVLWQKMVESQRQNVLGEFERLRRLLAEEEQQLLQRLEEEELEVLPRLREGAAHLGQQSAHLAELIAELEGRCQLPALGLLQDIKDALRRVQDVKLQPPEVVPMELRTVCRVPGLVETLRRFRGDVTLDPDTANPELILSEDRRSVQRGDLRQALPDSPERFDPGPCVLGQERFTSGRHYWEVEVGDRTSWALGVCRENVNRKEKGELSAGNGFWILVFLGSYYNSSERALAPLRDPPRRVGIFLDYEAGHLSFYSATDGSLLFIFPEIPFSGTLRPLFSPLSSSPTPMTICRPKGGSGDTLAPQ", "summary_of_the_method": "(§1)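 Each value is the phage ELISA signal on the glutathione S-transferase (GST)-domain fusion divided by the signal on GST alone. Human peptide recognition domains were expressed in 96-well plates, fused to the C-terminus of GST, and selected against an M13 phage library carrying randomized, cysteine-free, glycine-flanked hexadecapeptides on the gene-8 major coat protein. After five selection rounds, approximately 48 individual clones from rounds 4 and 5 were tested by phage ELISA, and positive clones were sequenced.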"}, "[2]": {"target": "TRIM25 439-630 SPRY (domain begin residue: 439, domain end residue: 630), Q14258", "sequence (Q14258 whole entry)": "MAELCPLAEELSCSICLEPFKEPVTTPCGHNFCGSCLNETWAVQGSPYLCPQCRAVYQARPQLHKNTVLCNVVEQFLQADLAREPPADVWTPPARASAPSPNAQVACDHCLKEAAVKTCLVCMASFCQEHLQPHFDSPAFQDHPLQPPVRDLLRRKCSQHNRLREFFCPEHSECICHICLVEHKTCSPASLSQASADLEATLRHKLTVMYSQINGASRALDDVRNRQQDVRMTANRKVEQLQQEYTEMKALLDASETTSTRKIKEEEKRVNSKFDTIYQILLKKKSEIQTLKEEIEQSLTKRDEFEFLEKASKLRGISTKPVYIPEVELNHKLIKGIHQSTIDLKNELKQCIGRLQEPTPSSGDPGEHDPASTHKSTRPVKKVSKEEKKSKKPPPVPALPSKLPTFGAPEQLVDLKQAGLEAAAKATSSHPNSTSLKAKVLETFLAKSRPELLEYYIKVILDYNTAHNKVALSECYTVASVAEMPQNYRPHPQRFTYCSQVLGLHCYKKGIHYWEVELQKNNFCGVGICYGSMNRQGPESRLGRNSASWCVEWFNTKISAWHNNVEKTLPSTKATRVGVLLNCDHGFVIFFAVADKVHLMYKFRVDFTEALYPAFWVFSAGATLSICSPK", "summary_of_the_method": "as §1"}, "[3]": {"target": "TRIM30 281-496 SPRY (domain begin residue: 281, domain end residue: 496)", "summary_of_the_method": "as §1"}, "[4]": {"target": "T2, TSG101 1-145 UEV (domain begin residue: 1, domain end residue: 145), Q99816", "T2 chain": "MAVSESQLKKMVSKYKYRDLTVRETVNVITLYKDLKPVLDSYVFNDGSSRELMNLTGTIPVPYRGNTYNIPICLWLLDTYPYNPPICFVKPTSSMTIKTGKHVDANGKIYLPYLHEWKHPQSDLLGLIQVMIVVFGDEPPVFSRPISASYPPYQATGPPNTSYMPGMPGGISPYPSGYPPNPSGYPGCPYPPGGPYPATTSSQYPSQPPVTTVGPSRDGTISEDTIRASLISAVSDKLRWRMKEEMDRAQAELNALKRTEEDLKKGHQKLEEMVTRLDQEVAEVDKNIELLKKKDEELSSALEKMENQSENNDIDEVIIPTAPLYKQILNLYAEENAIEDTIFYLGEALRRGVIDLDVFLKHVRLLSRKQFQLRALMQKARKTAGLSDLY", "summary_of_the_method": "as §1"}, "[5]": {"target": "T3, TOM1L2 1-153 VHS (domain begin residue: 1, domain end residue: 153), Q6ZVM7", "T3 chain": "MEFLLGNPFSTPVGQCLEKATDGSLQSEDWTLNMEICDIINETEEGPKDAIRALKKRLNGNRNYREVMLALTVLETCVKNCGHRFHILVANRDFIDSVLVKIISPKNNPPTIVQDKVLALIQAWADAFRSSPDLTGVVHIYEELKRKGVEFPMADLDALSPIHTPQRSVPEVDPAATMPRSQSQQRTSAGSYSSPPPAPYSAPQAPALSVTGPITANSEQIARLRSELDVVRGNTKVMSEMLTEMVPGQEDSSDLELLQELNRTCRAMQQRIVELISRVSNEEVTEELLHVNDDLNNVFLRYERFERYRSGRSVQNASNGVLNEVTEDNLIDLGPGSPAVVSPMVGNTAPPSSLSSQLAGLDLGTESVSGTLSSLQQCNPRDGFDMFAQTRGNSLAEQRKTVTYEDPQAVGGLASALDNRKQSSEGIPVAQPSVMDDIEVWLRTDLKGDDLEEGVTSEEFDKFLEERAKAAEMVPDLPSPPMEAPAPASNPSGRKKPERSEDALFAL", "summary_of_the_method": "as §1"}, "[6]": {"target": "TRIM21 268-465 SPRY (domain begin residue: 268, domain end residue: 465), P19474", "sequence (P19474 whole entry)": "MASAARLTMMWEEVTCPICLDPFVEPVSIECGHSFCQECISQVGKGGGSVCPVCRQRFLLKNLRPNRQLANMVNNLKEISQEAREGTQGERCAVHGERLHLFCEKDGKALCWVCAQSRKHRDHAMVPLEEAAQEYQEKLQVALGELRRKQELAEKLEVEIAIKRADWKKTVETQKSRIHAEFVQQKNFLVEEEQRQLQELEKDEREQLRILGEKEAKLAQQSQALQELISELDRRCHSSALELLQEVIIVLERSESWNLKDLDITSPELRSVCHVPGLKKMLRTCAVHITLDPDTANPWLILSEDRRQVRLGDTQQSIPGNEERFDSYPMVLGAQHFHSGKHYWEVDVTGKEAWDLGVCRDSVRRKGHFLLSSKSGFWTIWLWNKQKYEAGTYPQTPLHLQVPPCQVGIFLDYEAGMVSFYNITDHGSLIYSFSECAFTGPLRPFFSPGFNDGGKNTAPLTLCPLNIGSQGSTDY", "summary_of_the_method": "as §1"}, "[7]": {"target": "T4, TOM1L1 1-150 VHS (domain begin residue: 1, domain end residue: 150), O75674", "T4 chain": "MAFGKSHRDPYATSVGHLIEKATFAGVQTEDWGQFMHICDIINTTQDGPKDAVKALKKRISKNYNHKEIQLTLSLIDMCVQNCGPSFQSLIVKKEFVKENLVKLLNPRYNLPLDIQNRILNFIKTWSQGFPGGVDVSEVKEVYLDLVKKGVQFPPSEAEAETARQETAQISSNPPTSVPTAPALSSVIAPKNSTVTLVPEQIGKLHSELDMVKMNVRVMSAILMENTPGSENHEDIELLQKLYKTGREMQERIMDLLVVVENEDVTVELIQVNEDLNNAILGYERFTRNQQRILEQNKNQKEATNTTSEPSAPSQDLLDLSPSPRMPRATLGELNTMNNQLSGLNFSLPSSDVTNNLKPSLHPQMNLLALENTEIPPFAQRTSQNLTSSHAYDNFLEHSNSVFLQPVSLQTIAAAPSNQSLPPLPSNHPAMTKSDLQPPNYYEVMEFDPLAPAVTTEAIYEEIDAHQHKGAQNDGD", "summary_of_the_method": "as §1"}, "[8]": {"target": "TRIM7 324-511 SPRY (domain begin residue: 324, domain end residue: 511), Q9C029", "summary_of_the_method": "as §1"}}}
{"binder": "KVNTFHFMDPPDWLTH", "values": [{"measurement": "phage ELISA signal ratio", "setting": "[1]", "result": 14.3}]}
{"binder": "WDDGFMEYGALPHEQM", "values": [{"measurement": "phage ELISA signal ratio", "setting": "[2]", "result": 12.3}]}
{"binder": "TELPFTYMTRIPSWVW", "values": [{"measurement": "phage ELISA signal ratio", "setting": "[1]", "result": 30}]}
{"binder": "WYEDGWWTPHRMEQTR", "values": [{"measurement": "phage ELISA signal ratio", "setting": "[1]", "result": 30}]}
{"binder": "DVIPWDTWNFWREQDF", "values": [{"measurement": "phage ELISA signal ratio", "setting": "[3]", "result": 9.37}]}
{"binder": "TDFTYAHAYNPHFIVS", "values": [{"measurement": "phage ELISA signal ratio", "setting": "[4]", "result": 5.82}]}
{"binder": "QTPLEAFWEAYDSISW", "values": [{"measurement": "phage ELISA signal ratio", "setting": "[5]", "result": 23.1}]}
{"binder": "IEIPWTQEFIQHWTQG", "values": [{"measurement": "phage ELISA signal ratio", "setting": "[5]", "result": 18.4}]}
{"binder": "MHDDLDWVHHMAVPQV", "values": [{"measurement": "phage ELISA signal ratio", "setting": "[6]", "result": 27.1}]}
{"binder": "ADGWGWYENWVWPASM", "values": [{"measurement": "phage ELISA signal ratio", "setting": "[7]", "result": 4.28}]}
{"binder": "PFTYYSSEMYPWYIFG", "values": [{"measurement": "phage ELISA signal ratio", "setting": "[1]", "result": 11.1}]}
{"binder": "MPDGWWDQYSWEHIAE", "values": [{"measurement": "phage ELISA signal ratio", "setting": "[2]", "result": 15.7}]}
{"binder": "YQMSWMPSEIWWLNYV", "values": [{"measurement": "phage ELISA signal ratio", "setting": "[7]", "result": 9.38}]}
{"binder": "MDWYDMYGTTWDMIPG", "values": [{"measurement": "phage ELISA signal ratio", "setting": "[2]", "result": 10.7}]}
{"binder": "DFTWLHSEKWWPEEWG", "values": [{"measurement": "phage ELISA signal ratio", "setting": "[7]", "result": 14.3}]}
{"binder": "NNNWWMQWHVEEHEME", "values": [{"measurement": "phage ELISA signal ratio", "setting": "[7]", "result": 4.26}]}
{"binder": "VGTFMFGEMPSWVVST", "values": [{"measurement": "phage ELISA signal ratio", "setting": "[1]", "result": 19.6}]}
{"binder": "GLASYFADNYHLIFSE", "values": [{"measurement": "phage ELISA signal ratio", "setting": "[5]", "result": 22.4}]}
{"binder": "DDHLWHPSFKWWDEYV", "values": [{"measurement": "phage ELISA signal ratio", "setting": "[7]", "result": 15.8}]}
{"binder": "QHDWAPSYLWWDEWTM", "values": [{"measurement": "phage ELISA signal ratio", "setting": "[7]", "result": 20.5}]}
{"binder": "WDEEDDHWWEHFFWFQ", "values": [{"measurement": "phage ELISA signal ratio", "setting": "[7]", "result": 12.6}]}
{"binder": "GFFQFQALPEWIVYMN", "values": [{"measurement": "phage ELISA signal ratio", "setting": "[1]", "result": 12.6}]}
{"binder": "QFFLFQSAPSWVLQPI", "values": [{"measurement": "phage ELISA signal ratio", "setting": "[1]", "result": 13.8}]}
{"binder": "IEWEWLDSKEWWPKEF", "values": [{"measurement": "phage ELISA signal ratio", "setting": "[7]", "result": 32.5}]}
{"binder": "MTMDFHPDWWDVADQW", "values": [{"measurement": "phage ELISA signal ratio", "setting": "[8]", "result": 29.6}]}
{"binder": "FPYNPHWDMLQQETTV", "values": [{"measurement": "phage ELISA signal ratio", "setting": "[4]", "result": 3.09}]}
{"binder": "WEMTLMEEAWATKFEV", "values": [{"measurement": "phage ELISA signal ratio", "setting": "[6]", "result": 29.9}]}
{"binder": "WDWQTDYGYWEDFVPV", "values": [{"measurement": "phage ELISA signal ratio", "setting": "[3]", "result": 4.08}]}
{"binder": "QVFWYPQAEEWPWFLD", "values": [{"measurement": "phage ELISA signal ratio", "setting": "[1]", "result": 34.5}]}
